Test results as given in PubChem BioAssay (NCI).
This is part of a sample that, as a whole, favours compounds with a hit. Of some 83,000 tested, about 20% had one in any assay.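 Single-concentration screen, 48 h exposure, 96-well plates. Endpoint: percent growth. Below 10 = active.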 Activity calls are given as the source filed them.

tested on: HL-60(TB) leukemia; experiment: NCI-60 one-dose screen, 48 h (100 = growth as untreated, 0 = no growth, -100 = all killed); conditions: 10 µM unless noted

Compound	growth
Cc1ccc(C)c2c1CCC2=O	134% (inactive)
CC(OC(=O)Nc1cccc(Cl)c1)C(=O)O (stereo not given)	90.2% (inactive)
C/C(=N\NC(N)=S)C(C)(C)O	102% (inactive)
CC(=O)Oc1ccccc1C(=O)N(Cc1ccc2c(Cl)cc(Cl)c(O)c2n1)c1ccccc1	46.7% (inactive)
COc1ccc(C2CC(c3ccccc3)=NN2C(=O)c2cc(OC)c(OC)c(OC)c2)cc1O (stereo not given)	-29.3% (active)
O=C(CN1CCN(c2ccccc2)CC1)N1CCN(c2nnc(-c3ccc(Cl)cc3)c(-c3ccc(Cl)cc3)n2)CC1	-40.7% (active)
Cc1c(C(N)=O)sc2ncn(Cc3ccccc3)c(=O)c12	118% (inactive)
COc1nc2ccc(C)cc2cc1/C=[N+](\[O-])c1ccccc1	80.3% (inactive)
NC(=NCc1ccccc1)C(N=Nc1ccccc1)C(=O)NCc1ccccc1 (stereo not given)	72% (inactive)
Nc1c2ccccc2nc2ccccc12 (tested in a mixture with another compound)	26.8% (inactive)
N#C/C(=C\c1ccc(Br)cc1)n1nnc2cc(F)c(F)cc21	-16.2% (active)
OCCN1CCN(CCCN2c3ccccc3Sc3ccc(C(F)(F)F)cc32)CC1	32.7% (inactive)
CCn1cc(C(=O)NN=C2CCCC2)c(=O)c2ccc(C)nc21	98.8% (inactive)
Cc1oc(-c2ccccc2Cl)cc1C(=O)Nc1ccc(S(N)(=O)=O)cc1	102% (inactive)
COc1ccccc1N1CCN(C(=O)c2ccc3nc(NC(=O)c4ccc(NCCc5ccccc5)c([N+](=O)[O-])c4)sc3c2)CC1	94.3% (inactive)
CCOC(=O)c1c(NC(=O)c2ccccc2)sc2c(O)c(CN(CC)CC)ccc12	0.395% (active)
CCC(CCCN1C(=O)c2ccccc2C1=O)Nc1cc(OC)cc2cccnc12 (stereo not given)	86.1% (inactive)
O=C1NC(=O)/C(=C/C=C/c2ccccc2)S1	-29.3% (active)
CC1(C)Cc2c(Br)c(Br)c(Br)c(OCC(O)CN3CCN(c4ccccn4)CC3)c2O1 (stereo not given)	61.1% (inactive)
Cn1c(=O)n(C)c2cc(CNCCNc3ccnc4cc(Cl)ccc34)ccc21	35.4% (inactive)

Compound	growth
COC(=O)c1c(C)nc(C)c2c1C(=O)C=C(NCc1ccccc1)C2=O	81.8% (inactive)
COc1ccc(C2CC(c3cc(OC)c(OC)c(OC)c3)=NO2)cc1OCCCCOc1cc2c(cc1OC)C(=O)N1CCC[C@H]1C=N2 (stereo not given in full)	34% (inactive)
CC1(c2ccc3ccccc3c2)CCC(=O)O1 (stereo not given)	92.7% (inactive)
Cc1cc(C)c(O)c(CNCCCCCCNCc2cc(C)cc(C)c2O)c1	-43% (active)
S=c1cc(S)c2cc(Br)ccc2[nH]1	101% (inactive)
Clc1ccc(Nc2ncc(Cc3cccc(Cl)c3Cl)s2)cc1	100% (inactive)
Cc1c2ncccc2nc2[nH]c3ccc(OCCN(C)C)cc3c12	15.9% (inactive)
CCN(CC)CCNC(=O)C(F)(F)C(F)(F)C(F)(F)F	108% (inactive)
S=C(NCc1ccccc1)N1CCC(CCCC2CCN(C(=S)NCc3ccccc3)CC2)CC1	89.7% (inactive)
CN1CCN(CCCOC(=O)c2c3c(n4ccccc24)C(=O)c2ncccc2C3=O)CC1	30% (inactive)
COc1cc2oc(-c3cccc(NC(=O)c4ccc5c(c4)OCO5)c3)cc(=O)c2c(OC)c1OC	34.6% (inactive)
O=c1oc2ccc3ccccc3c2cc1-c1ccnc2[nH]c(=S)[nH]c(=O)c12	87.3% (inactive)
COc1ccc2c(c1)c(-c1nc(-c3cn(C)c4ccncc34)cs1)cn2C	81.7% (inactive)
COC(=O)Nc1nc2ccc(C(=O)c3ccc(N(C)C4COC4)cc3)cc2[nH]1	-28.8% (active)
C=C(C)[C@@H]1CC[C@]2(C(=O)O)CC[C@]3(C)[C@H](CC[C@@H]4[C@@]5(C)C/C(=C/c6cccc(I)c6)C(=O)C(C)(C)[C@@H]5CC[C@]43C)[C@@H]12	7.47% (active)
CS(=O)(=O)N(c1cc(-c2ccc3ncnc(Nc4cccc(Cl)c4)c3c2)cnc1Cl)S(C)(=O)=O	8.46% (active)
COc1ccc(C(=O)/C=C/c2cc(-c3ccc(OC)c(OC)c3)n[nH]2)cc1OC	-25.4% (active)
O=C1c2ccccc2C(=O)c2c1ccc(C(Br)Br)c2[N+](=O)[O-]	-37.9% (active)
CC(=O)Nc1cc(C)ccc1C	100% (inactive)
COc1cc(C2=NN(C(C)=O)C(c3ccc(N(C)C)cc3)C2)cc(OC)c1OC (stereo not given)	89.6% (inactive)
